Measured values: PubChem BioAssay AID1476 (National Center for Advancing Translational Sciences (NCATS), 2009)
Out of some 200,000 compounds screened, about 4,500 (2.2%) were called active. Another 12% or so got no clear call; they are omitted. Only a selection was taken, and actives are over-represented in it overall. Values without a mark were called inactive. Calls follow the shape of the dose curve; as a rule, active = well fitted inhibition curve with a large enough effect; inconclusive = small, poorly fitted or top-dose-only effect, or effect the other way; inactive = flat fitted curve, though single readings scatter.

target: Cruzipain (Trypanosoma cruzi) (UniProt P25779); experiment: qHTS Assay for Promiscuous and Specific Inhibitors of Cruzain (without detergent); conditions: purified cruzain, Z-FR-AMC fluorescence, no detergent; also: nearly all actives have a fitted effect of over 40% in size;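 as to max response, negative = inhibition: plate controls were enzyme without inhibitor for no effect and buffer without enzyme for full effect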
Sequence (P25779 123-467 limits assumed): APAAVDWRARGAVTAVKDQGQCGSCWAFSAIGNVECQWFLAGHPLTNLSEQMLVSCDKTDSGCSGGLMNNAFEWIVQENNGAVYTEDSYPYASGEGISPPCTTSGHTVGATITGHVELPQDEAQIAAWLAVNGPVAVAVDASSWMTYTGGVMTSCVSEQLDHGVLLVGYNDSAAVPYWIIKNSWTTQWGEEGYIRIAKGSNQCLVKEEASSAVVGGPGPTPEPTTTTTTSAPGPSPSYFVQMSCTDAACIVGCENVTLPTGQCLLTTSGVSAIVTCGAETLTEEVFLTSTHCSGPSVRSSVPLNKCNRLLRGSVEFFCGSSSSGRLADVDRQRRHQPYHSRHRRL
Summary of the method: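 Purified cruzain at 1.5 nM, pre-incubated 15 min with compound at room temperature in 100 mM sodium acetate pH 5.5, 5 mM DTT, 0.00005% Triton X-100. Reaction started with 2 uM Z-FR-AMC; AMC fluorescence increase over 60 s gives rate.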
Potency is read from the fitted curve at half-maximal effect.

Row | Compound | max response, negative = inhibition [%] | Potency
1 | O=C(Nc1cc(Cl)cc(Cl)c1)c1ccc2c(c1)N(Cc1cccc(Cl)c1)C(=O)c1ccccc1S2=O (stereo not given) | -5.94 | 
2 | Cc1ccc(-n2ncc3c(N4CCC(C(N)=O)CC4)ncnc32)cc1 | 17.2 | 
3 | Cc1ccc(NC(=O)CCCn2c(=O)c3cccn3c3ccccc32)cc1Cl | 8.76 | 
4 | CCN(CC)c1nn2c(=O)c(C(=O)NCCc3ccccc3)cnc2s1 | -4.42 | 
5 | COc1ccc(S(=O)(=O)N2CCN(c3ncnc4c(-c5ccccc5)nsc34)CC2)cc1 |  | 20 µM (active)
6 | CC1(c2ccccc2)CC(C)(C)N(C(=O)c2cc([N+](=O)[O-])cc([N+](=O)[O-])c2)c2ccccc21 (stereo not given) |  | 25.1 µM (active)
7 | CCOc1ccc(CNC(=O)Cn2cc3c(n2)-c2c(oc(C(=O)N4CCCC4)c2C)CC3)cc1 | 23.3 | 
8 | Cc1cccc(OCCCC(=O)Nc2sc3c(c2C(N)=O)CCC(C)C3)c1 (stereo not given) | 14.1 | 
9 | COc1ccc(CNC(=O)c2ccc3c(c2)nc2n3CCOC2)c(OC)c1 | -7.25 | 
10 | COc1cccc(CNCCSc2nnnn2C)c1OCc1ccccc1Cl | 2.75 | 
11 | Cc1cccc(NC(=O)C2CCN(S(=O)(=O)c3c(C)noc3/C=C/c3ccco3)CC2)c1 | 2.41 | 
12 | COc1ccc(F)cc1S(=O)(=O)Nc1ccc2c(c1)OCO2 | 9.18 | 
13 | Cc1ccc(NS(=O)(=O)c2ccc3c(c2)CC(=O)N3)cc1Cl |  | 15.8 µM (active)
14 | Cc1ccc(CCC(=O)Nc2ncc(Cc3cc(Cl)ccc3Cl)s2)o1 |  | 25.1 µM (active)
15 | CCOC(=O)N1CCc2c(sc3c2c(=O)n(Cc2ccccc2)c(=O)n3CC(=O)Nc2cccc(C)c2)C1 | -13.3 | 
16 | COc1ccccc1/C=C/C1=NC(=C\N(C)C)/C(=O)O1 | -2 | 
17 | CC1(c2cccc([N+](=O)[O-])c2)CC(C)(C)N(C(=O)c2ccccc2)c2ccccc21 (stereo not given) | -29.1 | 
18 | Cc1ccc2nc(COc3ccccc3NC(=O)Nc3ccc(F)c(Cl)c3)cc(=O)n2c1 | 4.26 | 
19 | COc1ccc(Nc2cc(=O)oc3ccccc23)cc1 | -23.8 | 
20 | Cc1ccc(-c2nc(SCc3ccc(Br)cc3)n3[nH]c(=O)cc3n2)cc1 | -0.81 | 
21 | COc1ccc(C2C(=O)N(C3CCCCCC3)CC(=O)N2CCc2ccc(Cl)cc2)cc1OC (stereo not given) | 10.9 | 
22 | O=C(Cn1c(=O)n(Cc2ccccc2)c(=O)c2sc3ccccc3c21)Nc1ccccc1F | 9.77 | 
23 | O=C(CSc1nc(C2CC2)nc2ccccc12)Nc1ccc2c(c1)OCCO2 | 2.26 | 
24 | c1ccc(-c2nnc(SCc3nc4ccccc4[nH]3)o2)cc1 |  | 12.6 µM (active)
25 | O=C(CCCN1C(=O)/C(=C/c2ccco2)SC1=S)Nc1ccccc1 | -9.58 | 
26 | O=C(CCn1c(SCC(=O)c2ccccc2)nc2ccccc2c1=O)NCc1ccc(F)cc1 | -24.2 | 
27 | c1ccc(-c2csc(N3CCc4ccccc4C3)n2)cc1 |  | 25.1 µM (active)
28 | CCc1nn(CC(=O)NCC(C)c2ccccc2)c(=O)c2cc3occc3n12 (stereo not given) | -11.2 | 

Row | Compound | max response, negative = inhibition [%] | Potency
29 | CN(c1ccc(C(=O)NCc2ccccn2)cc1)S(C)(=O)=O | -4.77 | 
30 | Cc1cc(C(=O)N/N=C/c2ccc(O)c([N+](=O)[O-])c2)c(C)n1-c1ccc(F)cc1 |  | 10 µM (active)
31 | O=C(CCSCc1ccccc1F)N1CCN(c2ccc(Cl)cc2)CC1 | 2.72 | 
32 | Cc1ccc(C(=O)Nc2nnc(-c3cccs3)s2)cc1C |  | 15.8 µM (active)
33 | COc1cc(Br)cc2cc(S(=O)(=O)c3ccccc3)c(=O)oc12 | -12.9 | 
34 | Cc1ccc(C)c(Cn2c(=O)n(CCC(=O)NCc3ccc4c(c3)OCO4)c(=O)c3sccc32)c1 | -5.68 | 
35 | O=C1CN(C(=O)Nc2ccccc2C(F)(F)F)C(c2ccccc2)c2c(sc3c2CCCC3)N1 (stereo not given) | -8.71 | 
36 | Cc1cccc(NC(=O)c2nnn(CC(=O)Nc3ccc(C(C)C)cc3)c2N)c1C |  | 20 µM (active)
37 | COC(=O)c1sccc1NC(=O)c1cc(OC)c(OC)c(OC)c1 | 13.7 | 
38 | COc1cccc(/C=N\NC(=O)C2=NNC(=O)C2C)c1O (stereo not given) | 14.7 | 
39 | Cc1noc(C)c1COC(=O)c1cc2ccccc2cc1O | -7.72 | 
40 | Cc1nc(-c2ccccc2)sc1C(=O)/C=C/c1ccccc1 | 3.75 | 
41 | Fc1cccc(-n2ncc3c2ncn2nc(-c4ccccc4Cl)nc32)c1 | -11.9 | 
42 | COc1ccc(-c2c3c(=O)n(C)c(=O)n(C)c3cn2NC(C)=O)cc1 | -4.34 | 
43 | COc1cc(NS(=O)(=O)c2ccccc2)ccc1-n1nc(C)cc1C | 4.04 | 
44 | COCCNC(=O)COc1ccccc1C | -9.1 | 
45 | COc1ccc(NC(=O)CN2C(=O)COc3ccc(S(=O)(=O)N4CCOCC4)cc32)cc1 | 4.14 | 
46 | CC(C(=O)Nc1ccc(Cl)cc1Cl)N1CC=C(c2ccccc2)CC1 (stereo not given) | 3.73 | 
47 | O=C(Nc1ccc(F)cc1F)c1ccc2c(=O)n3c(nc2c1)CCCCC3 | -3.34 | 
48 | CCOC(=O)c1c(NC(=O)COc2cc(C)ccc2C(C)C)sc(C)c1C | 8.07 | 
49 | Cc1c(C(=O)N2CCCC2)oc2c1-c1nn(CC(=O)NCc3ccc(OC(C)C)cc3)cc1CC2 | 21.1 | 
50 | CN(C)c1ccc(-n2cccc2/C=N/n2cnnc2)cc1 | -10.4 | 
51 | CC(C)(C)n1nnnc1C(c1ccc2ncccc2c1)N1CCSCC1 (stereo not given) |  | 7.94 µM (active)
52 | CC(CCCc1ccccc1)NC(=O)c1nn(-c2ccc(Cl)cc2)nc1CO (stereo not given) | 4.3 | 
53 | COc1cc2nc(SCc3ccc(F)cc3)n3nc(CCn4c(C)nc5ccccc54)nc3c2cc1OC | -7.57 | 
54 | COC(=O)c1ccccc1NC(=O)Cn1c(=O)cc(C)c2c(C)nn(-c3cccc(Cl)c3C)c21 | 1.01 | 
55 | c1ccc(Nc2nc(-c3ccncc3)cs2)nc1 | 2.93 | 
